Source: the supplement of paper PMC8540655
A number with no mark means an inactive call.

Tested on: Aedes aegypti larvae
Experiment: larval motility relative to same well at 0 h (fraction); higher = more motile (less active compound), active = 0.4 or less
Details: 10 µM
Method in brief: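 Each 96-well plate held about 10 Aedes aegypti larvae per well in 100 µL, along with solvent and larvicide control wells. Compounds were present at 10 µM with 1% v/v DMSO, and INVAPP recorded 200-frame movies at 100 ms intervals at 0, 2 and 24 h. Relative motility divides each well's score by its baseline score from the first recording, with the median taken across independent larval batches, of which there were three.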

Row | Structure (SMILES) | larval motility (2 h) | larval motility (24 h)
1 | O=C(O)c1ccc(-n2nc(-c3ccccc3O)nc2-c2ccccc2O)cc1 | 0.694 | 0.808
2 | O=C(Nc1nnc(-c2ccccc2)o1)c1ccc(F)cc1 | 0.832 | 0.868
3 | CC(C)/N=c1\cc2n(-c3ccc(Cl)cc3)c3ccccc3nc-2cc1Nc1ccc(Cl)cc1 | 0.957 | 0.786
4 | O=C(c1cc(O)nc2ccccc12)N1CCN(c2ccccc2)CC1 | 0.848 | 0.897
5 | O=C(Nc1ccc(Cl)c(C(F)(F)F)c1)C(CCCl)C(=O)Nc1ccc(Cl)c(C(F)(F)F)c1 | 0.848 | 0.397 (active)
6 | C[C@H]1COc2c(N3CCN(C)CC3)c(F)cc3c(=O)c(C(=O)O)cn1c23 | 0.447 | 0.712
7 | O=[N+]([O-])c1cn2c(n1)OC[C@@H](OCc1ccc(OC(F)(F)F)cc1)C2 | 1.12 | 1.3
8 | NNC(=O)c1ccncc1 | 0.924 | 0.744
9 | CNc1nc(=O)[nH]cc1F | 0.634 | 0.909
10 | CC(C)c1cc2c(cc1S(=O)(=O)O)[C@@]1(C)CCC[C@@](C)(C(=O)O)[C@@H]1CC2 | 0.784 | 0.697
11 | O=C(O)c1ccc(-c2ccc(O[C@H]3O[C@H](CO)[C@@H](O)[C@H](O)[C@@H]3O)cc2)cc1 | 0.798 | 1.22
12 | CC(C)n1cnc2c(NCc3ccccc3)nc(NCc3ccccc3)nc21 | 1.3 | 1.42
13 | CCc1ccc(C2CC(C(F)(F)F)n3ncc(C(=O)NCc4ccc(OC)cc4)c3N2)cc1 (stereo not given) | 0.923 | 1.29
14 | CC(C)(C)NC(=O)[C@@H]1C[C@@H]2CCCC[C@@H]2CN1C[C@@H](O)[C@H](Cc1ccccc1)NC(=O)[C@H](CC(N)=O)NC(=O)c1ccc2ccccc2n1 | 1.43 | 1.49
15 | NC(=O)c1nccn([C@@H]2O[C@H](CO)[C@@H](O)[C@H]2O)c1=O | 0.824 | 1.16
16 | CC[C@H]1OC(=O)[C@H](C)[C@@H](O[C@H]2C[C@@](C)(OC)[C@@H](O)[C@H](C)O2)[C@H](C)[C@@H](O[C@@H]2O[C@H](C)C[C@H](N(C)C)[C@H]2O)[C@](C)(O)C[C@@H](C)C(=O)[C@H](C)[C@@H](O)[C@]1(C)O | 1.03 | 0.824
17 | CC(=N)N1CC[C@H](SC2=C(C(=O)O)N3C(=O)[C@@H]([C@@H](C)O)[C@H]3C2)C1 | 1.05 | 0.809
18 | OCCC#Cc1nc(-c2ccc(F)cc2)c(-c2ccncc2)n1CCCc1ccccc1 | 0.457 | 0.301 (active)
19 | CC(C)(C)c1ccc(C(Cn2cccc(C(F)(F)F)c2=O)NC2Cc3ccccc3C2)cc1 (stereo not given) | 0.686 | 0.846
20 | CCc1cc(Cc2cnc(N)nc2N)cc2c1N(C)CCC2C (stereo not given) | 0.948 | 0.898
21 | CC(C)Nc1nc2cc(Cl)c(Cl)cc2n1[C@H]1O[C@@H](CO)[C@H](O)[C@@H]1O | 1.1 | 0.602
22 | Cc1nc2ccc(Oc3ccccc3)cc2c2c1CCN2CCc1ccccc1 | 0.607 | 0.774

Row | Structure (SMILES) | larval motility (2 h) | larval motility (24 h)
23 | COc1cccc(N2CCN(C3=Nc4c(F)cccc4[C@H](CC(=O)O)N3c3cc(C(F)(F)F)ccc3OC)CC2)c1 | 1.02 | 1.01
24 | CCc1ccccc1OCCN1CCCCCC1 | 1.18 | 1.21
25 | CCc1cc(Nc2cc(=O)n(CCN3CCN(C(=O)c4ccccc4)CC3)c(=O)[nH]2)ccc1C | 1.11 | 1.07
26 | Nc1nc(O)ncc1F | 0.641 | 1.04
27 | O=C(Nc1ccccc1)N(Cc1cc(Br)ccc1O)c1ccc(F)cc1 | 0.646 | 1.02
28 | CN1CCN(c2ccc3[nH]c(-c4ccc5[nH]c(-c6ccc(O)cc6)nc5c4)nc3c2)CC1 | 0.732 | 1.11
29 | O=C(O)c1ccccc1Sc1ncnc2sc3c(c12)CCC3 | 0.968 | 0.722
30 | NC(=O)C(c1ccccc1)(c1ccccc1)[C@H]1CCCN(CCc2ccc3c(c2)CCO3)C1 | 0.612 | 0.78
31 | COC(=O)Nc1nc2c(C)cccc2[nH]1 | 0.678 | 0.778
32 | Cc1[nH]c2ccccc2c1CC(=O)N[C@@H](Cc1ccccc1)C(=O)N(C)c1ccccc1 | 0.963 | 1.03
33 | Cc1ccc(NC(=O)c2ccc(CN3CCN(C)CC3)cc2)cc1Nc1nccc(-c2cccnc2)n1 | 0.64 | 0.702
34 | CN(C)CCNC(=O)c1cccc2cccnc12 | 0.941 | 0.825
35 | COc1ccc(COc2cc3oc(=O)c4cc(C(C)O)ccc4c3cc2OC)cc1 (stereo not given) | 1.02 | 1.2
36 | N=c1n(CCN2CCCCC2)c2ccccc2n1CC(O)COc1ccc(Cl)cc1Cl (stereo not given) | 1.02 | 0.502
37 | O=[N+]([O-])c1cn(Cc2nc(O)nc(O)c2Br)cn1 | 0.834 | 0.417
38 | Cc1ccc(Oc2ccccc2-c2csc(NC3=NCCCN3)n2)c(C)c1 | 0.774 | 0.786
39 | Cc1cc(-c2ccccc2)c(C(=O)C(=O)Nc2ccc(N3CCN(c4ncc(F)cn4)CC3)cc2)n1C | 0.636 | 0.529
40 | Clc1ccc(COC(Cn2ccnc2)c2ccc(Cl)cc2Cl)c(Cl)c1 (stereo not given) | 0.499 | 0.677
41 | CCc1nc(N)nc(N)c1C#CC(C)c1cc(OC)cc(-c2ccncc2)c1 (stereo not given) | 0.87 | 0.417
42 | N#C/C(=C1/SC[C@H](c2ccc(Cl)cc2Cl)S1)n1ccnc1 | 0.983 | 1
43 | COc1c(NC(=O)[C@H]2CC[C@@H](COc3ccc([N+](=O)[O-])cc3)CC2)c(F)cc2c(=O)c(C(=O)O)cn(C3CC3)c12 | 1.02 | 0.873
44 | CSC[C@H]1CN(Cc2c[nH]c3c(N)ncnc23)C[C@@H]1O | 1.02 | 0.589

Row | Structure (SMILES) | larval motility (2 h) | larval motility (24 h)
45 | CC(C)=CCC/C(C)=C/CNCCNC1C2CC3CC(C2)CC1C3 (stereo not given) | 0.85 | 0.924
46 | O=C(NC(=O)N1CCCc2ccccc21)c1ccc(Cl)cc1Cl | 0.529 | 0.89
47 | OC[C@@H]1CC[C@H](n2cnc3c(O)ncnc32)O1 | 1.15 | 0.963
48 | CN(C)[C@@H]1C(=O)C(C(N)=O)=C(O)[C@@]2(O)C(=O)C3=C(O)c4c(O)c(NC(=O)CN5CCCC5)cc(F)c4C[C@H]3C[C@@H]12 | 0.841 | 1.78
49 | c1cc(CN2CCCNCCNCCCNCC2)ccc1CN1CCCNCCNCCCNCC1 | 0.964 | 0.915
50 | CC(Cc1ccccc1)C(=O)Nc1ccc(Cl)cc1C(=O)O (stereo not given) | 1.32 | 1.05
51 | Fc1cccc(Cl)c1C1CC(c2ccc(Cl)cc2)Nc2nnnn21 (stereo not given) | 1.01 | 1.08
52 | Nc1nc(-c2ccccc2)nc2c1ncn2[C@@H]1O[C@H](COS(=O)(=O)NC(=O)c2ccccc2O)[C@@H](O)[C@H]1O | 0.842 | 1.04
53 | O=C(O)[C@H]1C2CCC(CC2)[C@@H]1Nc1nc(-c2c[nH]c3ncc(F)cc23)ncc1F | 0.877 | 1.17
54 | CCCCCCC1c2ccc(O)cc2Oc2cc(O)ccc21 | 0.468 | 0.989
55 | N#Cc1c(F)c(Cl)c(NCc2ccccc2)c(C#N)c1F | 0.585 | 0.978
56 | CCC(CC)[C@H](NC(C)=O)[C@@H]1[C@H](O)[C@@H](C(=O)O)C[C@H]1NC(=N)N | 0.729 | 1.91
57 | CCCCCCCCCN1C[C@@H](O)[C@H](O)[C@@H](O)[C@@H]1CO | 0.996 | 1.3
58 | Oc1ccc2[nH]c(-c3ccccc3)nc2c1 | 0.633 | 0.514
59 | CN(C)c1[nH]c(=O)ncc1F | 1.24 | 1.3
60 | CC(C)(C)c1cc(C(=O)/C(C#N)=N/Nc2cccc(Cl)c2)no1 | 1.14 | 1.21
61 | O=P(O)(O)C(CCCc1cccc(Oc2ccccc2)c1)S(=O)(=O)O (stereo not given) | 0.663 | 0.88
62 | Fc1ccc2c(/C=C/c3cccnc3)c[nH]c2c1 | 1.04 | 0.678
63 | Cc1cc(Nc2ccc(F)cc2)nc(SCc2nc3ccccc3[nH]2)n1 | 0.661 | 0.622
64 | Cc1nc2ccc(Cl)cc2c(-c2ccccc2)c1CC(=O)O | 0.615 | 1.02
65 | O=C(O)CSc1cc(NS(=O)(=O)c2cccc3cccnc23)c2ccccc2c1O | 0.969 | 0.675
